Screening results: PubChem, several laboratories
Most compounds without a hit are left out; they make up all but 3.2% or so of the library.
dFosB act-1: activators of delta FosB homodimer, primary screen, biochemical, fluorescence polarization, TAMRA-CDK5 oligo, single point. purified delta FosB; percent of positive-control signal above neutral wells. Protein FosB (Mus musculus), P13346. activation, % at 25 µM. AID 493131, 2011. 340,000 tested, 0.99% active;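 active = mean activation above about 17%, with every replicate also reaching it, limit read from the data, passing the limit was not always enough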
Target sequence (P13346 whole entry, looked up): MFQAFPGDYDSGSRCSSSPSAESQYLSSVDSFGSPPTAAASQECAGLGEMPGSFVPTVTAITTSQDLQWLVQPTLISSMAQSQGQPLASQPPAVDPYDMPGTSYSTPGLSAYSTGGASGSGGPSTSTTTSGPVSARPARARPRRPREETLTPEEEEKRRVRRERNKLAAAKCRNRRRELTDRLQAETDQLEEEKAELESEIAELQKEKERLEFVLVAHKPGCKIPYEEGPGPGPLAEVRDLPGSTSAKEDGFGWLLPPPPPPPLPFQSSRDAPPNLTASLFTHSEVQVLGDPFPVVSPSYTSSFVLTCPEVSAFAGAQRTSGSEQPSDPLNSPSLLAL
esBAF inh: Bmi1 luciferase reporter increase in mESCs, primary screen, esBAF inhibitor project, mouse ES cells, Bmi1 luciferase knock-in, single point; reporter increase, % at 12.5 µM; 350,000 tested, 2% active; 24 h; 100% = twice the neutral-well signal; in the data active = activation above about 40%;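 note: 0% = median of the plate's neutral control wells and 100% = double that signal; a rise in the Bmi1 reporter signal indicates esBAF inhibition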
CDK5 inh: inhibitors of human CDK5/p35 kinase, primary screen, biochemical, single concentration | 330,000 tested, 0.01% active | inhibition, % at 10 µM | Recombinant CDK5/p35, ADP-Glo luminescence, 60 min | Cyclin-dependent kinase 5 (Homo sapiens) + Cyclin-dependent kinase 5 activator 1 (Homo …;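 active = highest replicate inhibition of at least 50% and at least 75% of replicates reaching 50%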;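 note: plate controls were DMSO neutral control for no effect and GW8510 at 10 µM for full effect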
SMARCA2 activ: SMARCA2 (BRM) function activators, primary screen, cell-based, luminescence, high throughput; MG213 cells, MMTV-luciferase reporter, dexamethasone, overnight; activation, % at 9.1 µM; 370,000 tested, 1% active; in the data active = activation above about 7.8%;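 note: 0% = vehicle wells and 100% = reference activator wells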
Rtt109 Vps75: inhibitors of C. albicans Rtt109/Vps75 HAT, primary screen, biochemical, ThioGlo CoA-SH fluorescence, plate reader; Histone acetyltransferase RTT109 (Candida albicans (strain SC5314 / ATCC MYA-2876)), …; 330,000 tested, 0.16% active; purified Rtt109/Vps75, 4 h; inhibition, % at 34.9 µM;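 active = inhibition of at least 50% in every replicate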
DYRK1A inh: rat Dyrk1A kinase inhibitors, primary screen, biochemical, single point, plate reader | Dual specificity tyrosine-phosphorylation-regulated kinase 1A (Rattus norvegicus), Q63470 | ADP-Glo luminescence, NFATc1 peptide | inhibition, % at 12.5 µM | 310,000 tested, 0.43% active | AID 504441, 2011; in the data active = inhibition above about 50%;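 note: plate controls were vehicle with enzyme for no effect and no enzyme for full effect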
dFosB act-2: activators of mouse delta FosB DNA binding, confirmation, biochemical, fluorescence polarization, TAMRA-CDK5 oligo, cherry-picked samples; 2,400 tested, under 10 active; activation, % at 24.9 µM; purified delta FosB; normalised: neutral wells 0, positive control 100; shares compounds with dFosB act-1;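 active = highest replicate activation at or above 34% and every replicate reaching that threshold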;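 note: higher polarization means more probe DNA bound by delta FosB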
Active calls of the source: *; ? = inconclusive; . = no result shown.

SMILES	dFosB act-1	esBAF inh	CDK5 inh	SMARCA2 activ	Rtt109 Vps75	DYRK1A inh	dFosB act-2
CC(C)(C)CC(=O)Nc1nnc(CCc2ccccc2)s1	2	?	-3	2	2	.	.
CCC(C)NC(=O)Cn1c(=O)n(CCCC(=O)NCc2ccccc2Cl)c(=O)c2ccccc21 (centres undefined)	20*	-3	-4	3	-1	3	-1
Cc1ccc(NC(=O)c2cc(-c3ccccc3O)n[nH]2)cc1Cl	41*	38	-1	3	-2	-2	-7
Cc1ccc(C(=O)CCC(=O)NNC(=O)c2ccccc2O)cc1	23*	3	0	-3	1	5	-1
CSc1ccccc1C(=O)Nc1cc(C)ccc1C	7	.	-1	-2	.	0	.
Cc1ccc(-n2c(SCC(=O)Nc3cc(C)on3)nc3c([nH]c4ccccc43)c2=O)cc1	26*	11	0	-3	2	-1	3
Oc1c(Cl)cc(Cl)cc1CNc1ccc(Br)cn1	4	.	-2	3	6	-2	.
COCC(=O)Nc1ccc2c(c1)OC[C@@H](C)N(Cc1ccccc1F)C[C@@H](C)[C@H](OC)CN(C)C2=O	.	0	.	.	.	.	.
CCC(=O)N(C)C[C@H]1Oc2cc(C#CC(C)C)ccc2S(=O)(=O)N([C@@H](C)CO)C[C@@H]1C	.	-1	.	.	.	.	.
O=C(CSc1nc(C2CC2)nc2ccccc12)Nc1ccccc1Cl	31*	2	0	-1	-4	2	2
CCOc1cc(/C=C2/NC(=O)N(CC(=O)Nc3cccc(C)c3)C2=O)ccc1OCC(N)=O	10	.	-8	-3	.	3	.
C[C@@H](NC(=O)C[C@H]1C[C@@H]2c3cc(NC(=O)Nc4ccccc4F)ccc3O[C@@H]2[C@@H](CO)O1)c1ccccc1	.	8	.	.	.	.	.
O=C(NC1CCCCC1)N[C@H]1C=C[C@H](CC(=O)N2CCOCC2)O[C@@H]1CO	.	-2	.	.	.	.	.
Cc1ccc2occ(/C=N/NC(=O)c3ccc(O)cc3)c(=O)c2c1	52*	-8	-1	-3	3	3	2
Cc1ccc(S(=O)(=O)N2CCC(C(=O)N[C@@H](C)C(=O)NC3CCCCC3)CC2)cc1	39*	-2	-1	-1	-1	-6	7
CC(C)NC(=O)N(C)C[C@H]1Oc2c(NS(=O)(=O)c3ccc(Cl)cc3)cccc2C(=O)N([C@H](C)CO)C[C@H]1C	.	-2	.	.	.	.	.
O=C(NCC[C@@H]1CC[C@@H](NS(=O)(=O)c2ccccc2)[C@H](CO)O1)c1cc(Cl)cc(Cl)c1	.	-6	.	.	.	.	.
CC(=O)Nc1cccc(NC(=O)Nc2cccc3ccccc23)c1	21*	1	-1	-2	5	4	-3
C[C@@H]1CN([C@H](C)CO)C(=O)c2cc(-c3cncnc3)cnc2O[C@@H]1CN(C)C(=O)Nc1ccc2c(c1)OCO2	.	-3	.	.	.	.	.
FC(F)(F)c1cccc(NC(=S)N2CCCCCC2)c1	-6	13	-4	-3	5	-2	.
Cn1nnc(NC(=S)NC(=O)c2ccc(-c3ccc(Br)cc3)o2)n1	33*	.	1	0	-3	-1	1
NC(=O)c1c(NC(=O)Cn2nc(C(=O)O)c3ccccc3c2=O)sc2c1CCC2	33*	1	0	0	-5	-3	2
COc1cccc(-c2cc(C(=O)N3CCN(S(=O)(=O)c4ccc(Br)cc4)CC3)[nH]n2)c1	75*	5	0	1	-12	-3	5
